Data published in publication PMC11995724, “Antibiotic target discovery by integrated phenotypic and activity-based profiling of electrophilic fragments” (Cell chemical biology, 2025).
About 110 (3.4%) of roughly 3,200 compounds showed an effect of 50% or more. Many of the other results were omitted from the sample, so strong results are more common in it than they were.

test system: T1, V. cholerae SAD30; set-up: species or system S. aureus MSSA476 (TSB) or V. cholerae SAD30 (LB); 384-well bacterial growth screen at 25 uM, OD600 relative to DMSO control; details: relative growth, OD600, LB; 25 µM; inhibitor
T1 construct: SAD30

SMILES	% of control remaining
O=S(=O)(CC=C(Cl)Cl)N1CCSSCC1 [10-P19, 5-(3,3-dichloroprop-2-ene-1-sulfonyl)-1,2,5-dithiazepane]	92.5774%
O=C1C=CC(=O)N1CCc1ccccc1F [10-G03, 1-[2-(2-fluorophenyl)ethyl]-2,5-dihydro-1H-pyrrole-2,5-dione]	22.2872%
NC(=O)COc1ccc(C(=O)CCl)cc1 [10-M07, 2-[4-(2-chloroacetyl)phenoxy]acetamide]	49.25%
Cc1oc(C(=O)O)cc1C(=O)CCl [10-M21, 4-(2-chloroacetyl)-5-methylfuran-2-carboxylic acid]	100.37%
c1nc(N2CCSSCC2)c2c3c(sc2n1)CCCC3 [10-M22, 3-(1,2,5-dithiazepan-5-yl)-8-thia-4,6-diazatricyclo[7.4.0.0,2,7]trideca-1(9),2,4,6-tetraene]	79.3298%
CC(=O)Nc1cccc(N2C(=O)C=CC2=O)c1 [10-D09, N-[3-(2,5-dioxo-2,5-dihydro-1H-pyrrol-1-yl)phenyl]acetamide]	85.564%
N#CC(=Cc1cccc2ccccc12)C(=O)NC1CC1 [9-O03, 2-cyano-N-cyclopropyl-3-(naphthalen-1-yl)prop-2-enamide]	97.2808%
O=C(CCl)NCCc1c(F)cccc1F [5-F20, 2-chloro-N-[2-(2,6-difluorophenyl)ethyl]acetamide]	99.5272%
C=CC(=O)Nc1ccccc1Sc1nncs1 [1-G04, N-[2-(1,3,4-thiadiazol-2-ylsulfanyl)phenyl]prop-2-enamide]	100.149%
CC(Cl)C(=O)N(C)C[C@@H]1C[C@H](F)CN1c1ccnc(N(C)C)n1 (stereo partly drawn) [7-K16, 2-chloro-N-{[(2S,4S)-1-[2-(dimethylamino)pyrimidin-4-yl]-4-fluoropyrrolidin-2-yl]methyl}-N-methylpropanamide]	71.1052%
O=C(CCl)c1sccc1Cl [10-K11, 2-chloro-1-(3-chlorothiophen-2-yl)ethan-1-one]	0%
N#Cc1ccc(C(=O)CCl)cc1 [10-F10, 4-(2-chloroacetyl)benzonitrile]	0%
COc1ccc(NC(=O)C(C#N)=Cc2cnc3c(C)cccn23)cc1 [9-L03, 2-cyano-N-(4-methoxyphenyl)-3-{8-methylimidazo[1,2-a]pyridin-3-yl}prop-2-enamide]	95.7852%
O=C(CCl)NCCOc1cccc(F)c1 [6-G03, 2-chloro-N-[2-(3-fluorophenoxy)ethyl]acetamide]	108.75%
C[C@@H](NC(=O)CCl)c1ccccc1 [6-O20, 2-chloro-N-[(1R)-1-phenylethyl]acetamide]	94.0373%
C=CC(=O)N1CCCn2cccc2C12CCOCC2 [1-A22, 1-{2',3',4',5'-tetrahydrospiro[oxane-4,1'-pyrrolo[1,2-a][1,4]diazepin]-2'-yl}prop-2-en-1-one]	107.922%

SMILES	% of control remaining
CC(Cl)C(=O)Nc1ccccc1C#N (centres unmarked) [6-A11, 2-chloro-N-(2-cyanophenyl)propanamide]	96.0091%
N#CC(=Cc1cccc(Oc2ccccc2)c1)C(=O)N1CCCC1 [9-F06, 3-(3-phenoxyphenyl)-2-(pyrrolidine-1-carbonyl)prop-2-enenitrile]	85.724%
O=C(CCl)c1ccc2c(c1)CCN(C(=O)C(F)(F)F)C2 [10-E09, 1-[6-(2-chloroacetyl)-1,2,3,4-tetrahydroisoquinolin-2-yl]-2,2,2-trifluoroethan-1-one]	98.6558%
O=C1C=CC(=O)N1c1ccc(SC(F)F)cc1 [10-A18, 1-{4-[(difluoromethyl)sulfanyl]phenyl}-2,5-dihydro-1H-pyrrole-2,5-dione]	28.9889%
C=CC(=O)N(C)CC(=O)NCc1c(O)nnc(C)c1C [2-I20, N-({[(3-hydroxy-5,6-dimethylpyridazin-4-yl)methyl]carbamoyl}methyl)-N-methylprop-2-enamide]	95.9085%
O=C(CCl)N(Cc1ccc(Cl)cc1)C12CC3CC(CC(C3)C1)C2 [4-H07, N-(adamantan-1-yl)-2-chloro-N-[(4-chlorophenyl)methyl]acetamide]	55.3806%
Cc1cc(C(=O)CCl)c(C)n1-c1ccc(OC(F)(F)F)cc1 [10-G04, 2-chloro-1-{2,5-dimethyl-1-[4-(trifluoromethoxy)phenyl]-1H-pyrrol-3-yl}ethan-1-one]	98.344%
C=CC(=O)Nc1ccc(C)cc1S(=O)(=O)N1CCOCC1 [1-O13, N-[4-methyl-2-(morpholine-4-sulfonyl)phenyl]prop-2-enamide]	87.2945%
Cc1noc(C)c1CN(C)C(=O)CCl [5-G06, 2-chloro-N-[(3,5-dimethyl-1,2-oxazol-4-yl)methyl]-N-methylacetamide]	92.4661%
O=C(CCl)Cc1cccc(F)c1 [10-C11, 1-chloro-3-(3-fluorophenyl)propan-2-one]	7.637%
COC(=O)c1sccc1N1C(=O)C=CC1=O [10-A07, methyl 3-(2,5-dioxo-2,5-dihydro-1H-pyrrol-1-yl)thiophene-2-carboxylate]	26.4952%
C=CC(=O)NCc1cscn1 [1-I07, N-[(1,3-thiazol-4-yl)methyl]prop-2-enamide]	90.1345%
C=CC(=O)Nc1ccc(Cl)cc1F [1-I10, N-(4-chloro-2-fluorophenyl)prop-2-enamide]	88.0419%
O=C(CCl)N1CCN(S(=O)(=O)c2cccc([N+](=O)[O-])c2)CC1 [4-C19, 2-chloro-1-[4-(3-nitrobenzenesulfonyl)piperazin-1-yl]ethan-1-one]	91.0934%
O=C(CCl)N1N=C(c2ccc(Cl)cc2)CC1c1ccco1 (stereo not drawn) [5-L04, 2-chloro-1-[3-(4-chlorophenyl)-5-(furan-2-yl)-4,5-dihydro-1H-pyrazol-1-yl]ethan-1-one]	105.748%
N#CC(=Cc1ccc(-c2ccccc2Cl)o1)C(=O)N1CCCCC1 [8-F20, 3-[5-(2-chlorophenyl)furan-2-yl]-2-(piperidine-1-carbonyl)prop-2-enenitrile]	64.378%
